This is an account of results in PubChem BioAssay (Tox21).

The target in experiment [1] is Thyrotropin-releasing hormone receptor (Homo sapiens) (UniProt P34981). Put plainly: qHTS assay to identify small molecule agonists of the thyrotropin-releasing hormone receptor (TRHR) signaling pathway (AID 1346891; calls by dose curve;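 also: HEK293 cells expressing TRHR with calcium dye readout; series mostly up to about 58 µM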). Summed up:
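Cells: TRHR-Hek293, seeded and incubated 18 h. Dye loading: 2 h at 37 °C. Compound added from DMSO stock by pin tool. Read-out: kinetic calcium fluorescence over 3 min.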

A short description of experiment [2]: Human pregnane X receptor (PXR) small molecule agonists, qHTS cell viability counter screen (AID 1346977). Also: nearly all actives have a fitted effect of over 50% in size. Also: potency is read from the fitted curve at half-maximal effect. Summed up:
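Cytotoxicity counter screen run in the same wells as the PXR luciferase assay, using PXR-Luc HepG2 cells in charcoal-stripped serum medium. Viability: CellTiter-Fluor fluorescence after 24hr compound treatment.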
A general note: qHTS replaces the single test concentration by a dilution series.

The nature of experiment [3]: Caspase-3/7 induction in HepG2 cells by small molecules, qHTS assay (AID 1346978). Also: nearly all actives have a fitted effect of over 15% in size. Also: potency is read from the fitted curve at half-maximal effect. The gist of the method:
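Wild-type HepG2 cells, 2,000/well, settled 5 hr at 37 C and 5% CO2, then compound-treated for 17 hr; caspase-3/7 activity read by luminescent Caspase-Glo 3/7 after 30 min at room temperature.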

Experiment [4] in a line: Caspase-3/7 induction in CHO-K1 cells by small molecules, qHTS cell viability counter screen (AID 1346979). Also: nearly all actives have a fitted effect of over 35% in size. Also: potency is read from the fitted curve at half-maximal effect. Summed up:
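Cytotoxicity counter screen run in parallel with the caspase-3/7 assay: CHO-K1 cells, 16hr compound treatment at 37C, then CellTiter-Fluor for 1hr before fluorescence reading.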

The nature of experiment [5]: Caspase-3/7 induction in CHO-K1 cells by small molecules, qHTS assay (AID 1346980). Also: nearly all actives have a fitted effect of over 15% in size. Summed up: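 Wild-type CHO-K1 cells exposed to compounds for 17hr at 37 C, 5% CO2. Caspase-3/7 activity then measured by Caspase-Glo 3/7 luminescence after 30min at room temperature.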
Experiment [6] can be described thus: Caspase-3/7 induction in HepG2 cells by small molecules, qHTS cell viability counter screen (AID 1346981). Also: series mostly up to about 92 µM; nearly all actives have a fitted effect of over 30% in size. Summed up: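 HepG2, WT, 2,000 cells/well; 5 hr pre-incubation 37 C/5% CO2; compound pin-transferred from DMSO; 16 hr exposure; CellTiter-Fluor, 1 hr; fluorescence read.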
Experiment [7] concerns the target Nuclear receptor subfamily 1 group I member 2 (Homo sapiens) (UniProt O75469). Put plainly: Human pregnane X receptor (PXR) small molecule agonists, qHTS assay (AID 1346982). Also: nearly all actives have a fitted effect of over 35% in size. Also: potency is read from the fitted curve at half-maximal effect. The gist of the method:
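Luciferase signal from ONE-Glo (30 min, room temperature) measured activation of hPXR-driven CYP3A4 reporter expression in PXR-Luc HepG2 cells treated with compounds for 24 hr at 37 C.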

Several values for one entry are separate records, joined by “and”; a condition that tells them apart may be missing. Equal values may be shown once. Results filed as inconclusive are left out. A structure can be active in one record and inactive in another. Activity calls are given as the source filed them. Unless noted, calls follow the shape of the dose curve; as a rule, active = well fitted curve in the direction sought with a large enough effect in the repeat runs; inconclusive = weak or mixed curves; inactive = no such curve, though single readings can be large; an effect the other way counts as inactive or inconclusive.

Thyrotropin-releasing hormone receptor (Homo sapiens), sequence (P34981 whole entry, looked up): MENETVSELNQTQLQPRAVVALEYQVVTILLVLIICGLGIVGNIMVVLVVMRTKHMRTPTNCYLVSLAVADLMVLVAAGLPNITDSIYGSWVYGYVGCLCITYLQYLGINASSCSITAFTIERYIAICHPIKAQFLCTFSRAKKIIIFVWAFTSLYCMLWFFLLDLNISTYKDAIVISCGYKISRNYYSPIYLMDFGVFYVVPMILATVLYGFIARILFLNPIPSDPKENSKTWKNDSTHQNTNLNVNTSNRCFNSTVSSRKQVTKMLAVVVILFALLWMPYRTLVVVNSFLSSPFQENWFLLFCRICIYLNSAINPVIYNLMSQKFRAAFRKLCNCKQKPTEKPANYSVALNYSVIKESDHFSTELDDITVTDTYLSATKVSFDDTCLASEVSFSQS
Nuclear receptor subfamily 1 group I member 2 (Homo sapiens), sequence (O75469 whole entry, looked up): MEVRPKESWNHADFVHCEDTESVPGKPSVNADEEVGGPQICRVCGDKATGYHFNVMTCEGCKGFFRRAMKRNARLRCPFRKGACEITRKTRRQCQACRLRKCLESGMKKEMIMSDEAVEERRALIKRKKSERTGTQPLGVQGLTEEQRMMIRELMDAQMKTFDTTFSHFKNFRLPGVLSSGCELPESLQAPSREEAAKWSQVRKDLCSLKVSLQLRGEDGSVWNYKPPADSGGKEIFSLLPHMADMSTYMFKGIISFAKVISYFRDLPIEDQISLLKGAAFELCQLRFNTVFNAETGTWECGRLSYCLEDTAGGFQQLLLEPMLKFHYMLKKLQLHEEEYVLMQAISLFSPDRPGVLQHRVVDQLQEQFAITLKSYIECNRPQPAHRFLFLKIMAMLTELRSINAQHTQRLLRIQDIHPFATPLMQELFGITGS

Regarding `C=CC[N+](C)(C)CC=C`, the compound was classed as inactive in experiment [1] and in experiment [5]. Moreover, the Potency result in experiment [2], in experiment [3], in experiment [4] and in experiment [6] was “inactive” each time. In addition, in experiment [7], the Potency was 54.9 µM (active) and inactive.

For `CC(C)CC(=O)CC(C)CC(C)C` (stereo not drawn), the call in experiment [1] and in experiment [5] was inactive. The Potency result in experiment [2], in experiment [3], in experiment [4], in experiment [6] and in experiment [7] was “inactive” each time.

On to `O=C(O)/C=C/C(=O)O`, for which the compound was called inactive in experiment [1] and in experiment [5]. Moreover, the Potency entry in experiment [2], in experiment [3], in experiment [4] and in experiment [6] was “inactive” each time.

As to `CC(=O)OC1CC(C)OC(C)O1` (stereo not drawn), the call in experiment [1] and in experiment [5] was inactive. Further, the Potency result in experiment [2], in experiment [3], in experiment [4], in experiment [6] and in experiment [7] was “inactive” in each case.

For the compound `O=S(=O)(O)c1ccccc1`, the compound was classed as inactive in experiment [1] and in experiment [5]. The Potency result in experiment [2], in experiment [3], in experiment [4] and in experiment [6] was “inactive” throughout.

With `C=C(C)CNCC`, the result in experiment [1] and in experiment [5] was inactive. In addition, the Potency entry in experiment [2], in experiment [3], in experiment [4], in experiment [6] and in experiment [7] was “inactive” in each case.

Consider `CC(C)(C)c1cc(Cc2cc(C(C)(C)C)c(O)c(C(C)(C)C)c2)cc(C(C)(C)C)c1O`, for which the compound was classed as inactive in experiment [1] and in experiment [5]. Besides, the Potency result in experiment [2], in experiment [3], in experiment [4], in experiment [6] and in experiment [7] was “inactive” each time.

In the case of `Cc1ccc2ncccc2c1`, the outcome in experiment [1] and in experiment [5] was inactive. In addition, the Potency result in experiment [2], in experiment [3], in experiment [4], in experiment [6] and in experiment [7] was “inactive” throughout.

Consider `O=C(O)CCCCCCCCC(=O)O`, for which the compound was called inactive in experiment [1] and in experiment [5]. The Potency result in experiment [2], in experiment [3], in experiment [4], in experiment [6] and in experiment [7] was “inactive” throughout.

For `C=C(C)C(=O)OCC(C)C`, the outcome in experiment [1] and in experiment [5] was inactive. Further, the Potency was 39.8 µM (active) and inactive in experiment [2]; 55.2 µM (active) and inactive in experiment [3]; 12.4 µM (active) and inactive in experiment [4]; 17.5 µM (active) and inactive in experiment [7]. Further, the Potency entry in experiment [6] is “inactive”.

`Cc1ccc([N+](=O)[O-])cc1S(=O)(=O)O`: the compound was called inactive in experiment [1] and in experiment [5]. The Potency result in experiment [2], in experiment [3], in experiment [4], in experiment [6] and in experiment [7] was “inactive” each time.

`CCCCC(C=O)CC` (stereo not drawn): the compound was called inactive in experiment [1] and in experiment [5]. Besides, the Potency result in experiment [2], in experiment [3], in experiment [4], in experiment [6] and in experiment [7] was “inactive” in each case.

Take `Nc1nc(N)nc(-c2ccccc2)n1`: the outcome in experiment [1] and in experiment [5] was inactive. Also, the Potency result in experiment [2], in experiment [3], in experiment [4] and in experiment [6] was “inactive” throughout.

On to `CCCCCCCO`, for which the result in experiment [1] and in experiment [5] was inactive. Further, the Potency result in experiment [2], in experiment [3], in experiment [4], in experiment [6] and in experiment [7] was “inactive” in each case.

In the case of `CCCCCC(=O)O`, the call in experiment [1] and in experiment [5] was inactive. In addition, the Potency entry in experiment [2], in experiment [3], in experiment [4], in experiment [6] and in experiment [7] was “inactive” throughout.

`COCCCN`: the compound was classed as inactive in experiment [1] and in experiment [5]. Besides, the Potency entry in experiment [2], in experiment [3], in experiment [4], in experiment [6] and in experiment [7] was “inactive” in each case.

`CC(C)OP(=O)(CP(=O)(OC(C)C)OC(C)C)OC(C)C`: the outcome in experiment [1] and in experiment [5] was inactive. Besides, the Potency result in experiment [2], in experiment [3], in experiment [4] and in experiment [6] was “inactive” in each case. In experiment [7], the Potency is 27.3 µM (active) and inactive.

`CCCCCCCC=O`: the outcome in experiment [1] and in experiment [5] was inactive. Besides, the Potency result in experiment [2], in experiment [3], in experiment [4], in experiment [6] and in experiment [7] was “inactive” throughout.

In the case of `CCCCCCC=O`, the compound was called inactive in experiment [1] and in experiment [5]. The Potency result in experiment [2], in experiment [3], in experiment [4], in experiment [6] and in experiment [7] was “inactive” in each case.

As to `O=C1CCCC1`, the compound was classed as inactive in experiment [1] and in experiment [5]. Further, the Potency entry in experiment [2], in experiment [3], in experiment [4], in experiment [6] and in experiment [7] was “inactive” each time.

As for `O=C(O)c1ccc(C(=O)O)c(C(=O)O)c1`, the compound was classed as inactive in experiment [1] and in experiment [5]. The Potency result in experiment [2], in experiment [3], in experiment [4], in experiment [6] and in experiment [7] was “inactive” in each case.

For `O=C1c2ccccc2CCc2ccccc21`, the result in experiment [1] and in experiment [5] was inactive. In addition, the Potency entry in experiment [2], in experiment [3], in experiment [4] and in experiment [6] was “inactive” throughout. For the same compound, the Potency in experiment [7] is 55.6 µM (active) and inactive.

Consider `CSc1ccc(Cl)cc1`, for which the outcome in experiment [1] and in experiment [5] was inactive. Moreover, the Potency entry in experiment [2], in experiment [3], in experiment [4], in experiment [6] and in experiment [7] was “inactive” throughout.

For the compound `CCc1ccccc1CC`, the result in experiment [1] and in experiment [5] was inactive. Moreover, the Potency entry in experiment [2], in experiment [3], in experiment [4], in experiment [6] and in experiment [7] was “inactive” throughout.

For `COc1ccc(OC)cc1`, the result in experiment [1] and in experiment [5] was inactive. Moreover, the Potency result in experiment [2], in experiment [3], in experiment [4], in experiment [6] and in experiment [7] was “inactive” each time.

`CCOCCOCCOCCO`: the compound was classed as inactive in experiment [1] and in experiment [5]. For the same compound, the Potency entry in experiment [2], in experiment [3], in experiment [4], in experiment [6] and in experiment [7] was “inactive” each time.

Regarding `NCCNCCN`, the call in experiment [1] and in experiment [5] was inactive. The Potency entry in experiment [2], in experiment [3], in experiment [4], in experiment [6] and in experiment [7] was “inactive” throughout.

On to `CC1(C)CC(N)CC(C)(CN)C1` (stereo not drawn), for which the call in experiment [1] and in experiment [5] was inactive. In addition, the Potency entry in experiment [2], in experiment [3], in experiment [4] and in experiment [6] was “inactive” throughout. Also, the Potency in experiment [7] is 49.3 µM (active) and 24.3 µM (active).
